# Data taken from ChEMBL document CHEMBL1157539, “Thousands of chemical starting points for antimalarial lead identification” (Nature, 2010).
# System: Plasmodium falciparum
# Assay: GSK_TCMDC: Inhibition of Plasmodium falciparum 3D7 in whole red blood cells, using parasite LDH activity as an index of growth. Test compounds present at 2uM
# Assay type: functional
row,Structure (SMILES),Inhibition [%]
1,O=C(Nc1cccc(C(F)(F)F)c1)NC1CCN(c2ccnc3cc(Cl)ccc23)C1.O=C(O)C(F)(F)F (stereo not drawn),100
2,COc1ccc2nccc([C@@H](O)CN3CCC(NCc4cnc5c(c4)NC(=O)CS5)CC3)c2c1.O=C(O)C(=O)O,87
3,O=C(NCC1CCN(Cc2cccc(C(F)(F)F)c2)C1)c1cc(-c2cccc(Cl)c2)cs1.O=C(O)C(F)(F)F (stereo not drawn),93
4,COc1ccc(CN(C)Cc2ccc(NC(=O)c3cccc4c(=O)c5cccc(C)c5[nH]c34)cc2)cc1OC,92
5,Cc1cc(N(C)C2CCN(C)C2)nc(Nc2ccc(Cl)cc2)n1 (stereo not drawn),100
6,CCOc1cc(Br)c(C(C)NC(=O)c2cccc(OC)c2)cc1OCC (stereo not drawn),90
7,N#Cc1ccc(CN2CCC(Oc3ccc(NC(=O)c4ccccc4)cc3Cl)CC2)cc1.O=C(O)C(F)(F)F,84
8,CCOC(=O)C1=C(C)N=c2sc(=Cc3cc(Cl)ccc3O)c(=O)n2C1c1ccc2c(c1)OCO2 (stereo not drawn),96
9,Cc1cnc(C(=O)Nc2cccc(-c3cccc(-c4nc5cccc(C)c5[nH]4)c3)c2)cn1,99
10,CC(C)c1ccc(N(CC(=O)N/N=C/c2ccc(C(F)(F)F)cc2)S(=O)(=O)c2ccc(C(F)(F)F)cc2)cc1,91
11,COc1ccc2nc(C)cc(Nc3ccc(Cl)cc3)c2c1,89
12,O=C(NCc1cccc(F)c1)Nc1ccc(-c2cccc(-c3nc4ccccc4[nH]3)c2)cc1,86
13,CN1CCC(NCc2ccc(-c3cccc(S(=O)(=O)NCCc4ccccn4)c3)cc2)CC1.O=C(O)C(F)(F)F,84
